Screens deposited in PubChem by several laboratories.
CYP2C9 inh = human CYP2C9 inhibition. P11712. CYP2C9 Supersomes, luciferin-H conversion, luminescence. inhibition, % at 5 µM. 96,000 compounds, 20% hits. AID 777;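 active = blocking of liver enzyme CYP2C9 beyond about 50% at 5 µM, limit read from the data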
CYP2C19 act = activators of human cytochrome P450 2C19 | activation factor at 5 µM | P33261 | recombinant CYP2C19, luciferin-H EGE luminescence; stronger effect = higher value; 0 = fully inhibited enzyme, 1 = untreated enzyme | 96,000 tested, under 10 active | AID 1025;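 active = activation factor of at least 2 at 5 µM in the primary screen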
Target sequence (P33261 whole entry, looked up): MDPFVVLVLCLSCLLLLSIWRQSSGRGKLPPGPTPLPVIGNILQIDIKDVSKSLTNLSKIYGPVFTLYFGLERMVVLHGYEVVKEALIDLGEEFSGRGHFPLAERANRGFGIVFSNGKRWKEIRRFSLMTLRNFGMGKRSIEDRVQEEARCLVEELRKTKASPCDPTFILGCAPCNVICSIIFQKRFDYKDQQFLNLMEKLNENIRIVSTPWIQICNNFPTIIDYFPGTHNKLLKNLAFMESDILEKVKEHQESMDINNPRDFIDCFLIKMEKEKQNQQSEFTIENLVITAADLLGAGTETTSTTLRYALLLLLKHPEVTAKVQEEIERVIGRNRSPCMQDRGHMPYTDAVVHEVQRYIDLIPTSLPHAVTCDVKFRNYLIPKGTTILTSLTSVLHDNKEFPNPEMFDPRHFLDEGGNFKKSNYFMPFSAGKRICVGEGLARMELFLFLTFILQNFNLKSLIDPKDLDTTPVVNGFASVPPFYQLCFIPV
PostGolgi yeast = growth inhibition of a yeast mutant, post-Golgi transport screen | post-Golgi transport phenotypic cell assay | inhibition, % at 10 µM | 98,000 compounds, 0.9% hits | AID 739;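 also: yeast cells grown in 1536-well plates; yeast grown about 18 h at 30C before absorbance read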
CYP2C19 inhib = inhibitors of human CYP2C19 | inhibition, % at 5 µM | 96,000 compounds, 21% hits | CYP2C19 Supersomes, luciferin-H EGE luminescence, 30 min | P33261;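 active = CYP2C19 inhibition above a set limit at 5 µM in the primary screen, cut at about 50% in these data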
CYP2C9 act = CYP2C9 (human) activation. P11712. recombinant CYP2C9, luciferin-H conversion, luminescence; stronger effect = higher value; factor 1 = untreated enzyme, 0 = blocked. activation factor at 5 µM. 96,000 compounds, 1.4% hits. AID 1024;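 active = activation factor of 2 or more for CYP2C9 at a 5 µM dose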
PostGolgi ctrl = inhibits growth of the yeast control strain. efflux-deficient yeast background strain, growth absorbance A615, 16 h. inhibition, % at 10 µM. 98,000 compounds, 5% hits. AID 738
Each line names hits and unclear results; the compound was inactive in the other large screens. Not all results are given here. Rule as the data show it, unless noted: active = inhibition above about 30%; inactive = the rest.

COc1ccc2c(CC(=O)OCC(=O)Nc3ccc4c(c3)OCO4)coc2c1	none
COc1cc(-c2c(C#N)c(N)nc3c2CCCC3)cc(OC)c1OC	none (no result: CYP2C9 inh, CYP2C19 act, CYP2C19 inhib, CYP2C9 act)
C=C(C)CSc1nnc([C@@H](NC(=O)OC(C)(C)C)C(C)CC)o1 (some centres not stated)	CYP2C9 inh 52, CYP2C19 inhib 83
O=C(NCCCN1CCc2ccccc2C1)C1CCN(c2nnc(-n3cccc3)s2)CC1	none
Cc1nc(C(C)(C)O)n(-c2ccccc2)n1	none
Cn1nnnc1SCC(=O)N1CCN(c2ccccc2)CC1	none
CCOC(=O)CSc1nc2ccc(NC(C)=O)cc2s1	CYP2C9 inh 72.4, CYP2C19 inhib 56.7
CCOC(=O)c1c(CN2CCCCC2)n(C)c2cc(Br)c(O)cc12	CYP2C19 inhib 71
O=C(CSc1ccc2c(c1)OCCO2)Nc1ccc2c(c1)OCO2	CYP2C9 inh 92, CYP2C19 inhib 100
c1ccc(CN2CCN(c3nc(-c4ccccc4)nc4ccccc34)CC2)cc1	none
CCOC(=O)CC1(C)NC(=O)c2c(C)sc(C(=O)OCC)c2N1 (configuration not stated)	none
O=C(CN1CCN(Cc2ccccc2)CC1)c1ccc(Br)cc1	none
Oc1ccc(N2CCN(C(=S)NCCc3ccccc3)CC2)cc1	PostGolgi yeast 105, CYP2C19 inhib 51, PostGolgi ctrl 90
Cc1nnc(SCC(=O)OC2CC(C)CCC2C(C)C)[nH]c1=O (configuration not stated)	CYP2C9 inh 88.0
CCOc1ccc2c(c1)-c1c(ssc1=S)C(C)(C)N2C	none
O/N=C/c1ccc(OCC(O)COc2ccc(/C=N/O)cc2)cc1	none
O=C(O)c1cc2ccccc2n1-c1ccccc1	CYP2C9 inh 54
COc1cccc(Cn2nnc(C(=O)NCc3ccc(F)cc3)c2N)c1	none
COc1cccc(-c2nc(CS(=O)(=O)CC(=O)N3CCN(c4ccccn4)CC3)c(C)o2)c1	CYP2C9 inh 51.2
COc1ccc(NC(=O)c2cc(-c3cccnc3)nc3c(C)c(C)ccc23)c(OC)c1	CYP2C9 inh 86, CYP2C19 inhib 80
CC(=O)c1cccc(NC(=O)NCc2ccco2)c1	none
COC(=O)C1=C(N)Oc2cc(C)n(CCc3ccccc3)c(=O)c2C1c1cccnc1 (configuration not stated)	CYP2C9 inh 85.1, CYP2C19 inhib 92.4
COc1cc(/C=N/N(C)c2ccccc2)ccc1O	CYP2C9 inh 74.3, CYP2C19 inhib 82.2
CC1CCN(CCCNC(=O)c2ccc(CSCc3cccc(Cl)c3)o2)CC1	none
O=c1nc(N2CCCCC2)nc(Nc2ccccc2)[nH]1	none
CCC(=O)Oc1ccc(C/C(=N\O)c2ccc(O)cc2O)o1	CYP2C9 inh 96, CYP2C19 inhib 96
COc1ccc(OC)c(-n2c(-c3cccc(O)c3)n[nH]c2=S)c1	none
COc1cc2nc(CN3CCN(c4ncc(C(F)(F)F)cc4Cl)CC3)[nH]c(=O)c2cc1OC	none (no result: PostGolgi yeast, PostGolgi ctrl)
O=C(Cc1c[nH]c2ccccc12)Nc1nc2ccccc2[nH]1	CYP2C9 inh 58, CYP2C19 inhib 54
COCCCNC(=O)/C=C/c1ccc(Cl)cc1	none
NCCCCCc1nnc(SCC(=O)Nc2cccc(Cl)c2)o1	CYP2C9 inh 57
CC(=O)Nc1ccc(Cl)cc1C(=O)O	none
COC(=O)[C@H](C)NC(=O)Nc1ccc(Oc2ccccc2)cc1	none
Cc1nc2ccc(S(=O)(=O)NCC(=O)N3CCN(c4ccccc4)CC3)cc2s1	none
N#CCSc1nnc(C2CCCCC2)n1-c1ccccc1	none
O=C(Cn1cc([N+](=O)[O-])cn1)Nc1ccn(Cc2c(F)c(F)c(F)c(F)c2F)n1	none
N#Cc1c(NC(=O)COC(=O)C2CC3C=CC2C3)oc(-c2ccccc2)c1-c1ccccc1 (configuration not stated)	CYP2C9 inh 71
O=C(Nc1ccccc1C(=O)N1CCOCC1)C1CC(=O)N(C2CCCC2)C1 (configuration not stated)	none
CC12CC3(C)CC(C)(C1)CC(C(=O)Nc1nn[nH]n1)(C2)C3	CYP2C19 inhib 54
Cc1noc(C)c1COc1ccc(C(=O)OCC(=O)c2ccc3c(c2)OCCO3)cc1	none
CCOc1ccc(CNc2ncnc(N)n2)cc1	none
O=C(N1CCCCC1)N1CCN(C(c2ccccc2)c2ccccc2)CC1	CYP2C9 inh 80.9, CYP2C19 inhib 56.6
CCCOc1ccc(/C=C/C(=O)Nc2ccc([N+](=O)[O-])cc2C)cc1	none
Oc1ccc(Br)cc1-c1cc(-c2ccco2)[nH]n1	PostGolgi ctrl 79.3
CCCNC(=S)Nc1ccc(Oc2ccccc2)cc1	CYP2C19 inhib 68
Cc1nn(C)c(C)c1S(=O)(=O)NCc1cccs1	none
Cc1ccc(SCC(=O)NCCN2C(=O)CSC2=O)c(C)c1	none (no result: CYP2C9 inh, CYP2C19 act, CYP2C19 inhib, CYP2C9 act)
c1ccc(SCCOCCn2cncn2)cc1	CYP2C19 inhib 78
COC(=O)c1cc(C(=O)OC)cc(-n2c(C)cc(C(=O)CC#N)c2C)c1	CYP2C9 inh 69.3
O=C(c1nc2n(n1)C(c1ccc(Cl)cc1)C=C(c1ccccc1)N2)N1CCOCC1 (configuration not stated)	none
COc1ccc(-c2noc(CN3C(=O)c4ccccc4C3=O)n2)cc1	none
Cn1c(CNC2CCCCC2)c(C#N)c2ccccc21	CYP2C19 inhib 55
COc1ccccc1CN(Cc1nc2ccccc2c(=O)[nH]1)S(=O)(=O)c1ccc(C)cc1	CYP2C9 inh 74, CYP2C19 inhib 70
O=S(=O)(Nc1nc2ccccc2[nH]1)c1ccccc1	none
Cc1nn(-c2ccccc2)c(N)c1C(O)(CSc1nccn1C)C(F)(F)F (configuration not stated)	CYP2C9 inh 87, CYP2C19 inhib 93
CSc1nc(N2CCOCC2)c2ccccc2n1	none
CC(C)C1S/C(=N/N=C/c2cccs2)NC1=O (configuration not stated)	none
CCCCNC(=O)Nc1cnn(CC)c1C(N)=O	none
Cc1ccc(-n2c(SCC(=O)Nc3ccc4c(c3)OCCO4)nnc2-c2ccco2)cc1	none
O=c1[nH]c2c(s1)C=Nc1ccccc1N2	none
Cc1ccnc(NC(=O)Nc2cccc(F)c2)c1	none
CN1CCN(c2ccccc2NC(=O)c2ccc(-c3ccc(Cl)cc3Cl)o2)CC1	none
O=C(N/N=C/c1ccc(Cl)cc1Cl)Nc1ccccc1	none
Cc1cc(NCCCn2ccnc2)n2ncc(-c3ccc(Cl)cc3)c2n1	CYP2C9 inh 87, CYP2C19 inhib 74, PostGolgi ctrl 47
CC(C)(C)c1ccc(S(=O)(=O)CCc2ccccn2)cc1	CYP2C19 inhib 68
